ER stress death = ER stress cell death inhibition; CSM14.1 thapsigargin ER stress survival, ATP luminescence; relative survival (cellular ATP), % at 15 µg/mL (by protocol); 0.33% of 48,000 active; AID 1010;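 active = survival measured by cellular ATP above 50% at 15 µg/ml in the first screen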;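 also: cell death triggered by about 15 µM thapsigargin; ATP read 24 h after thapsigargin was added; plate controls were thapsigargin with DMSO for no effect and DMSO without thapsigargin for full effect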
Starred values were filed as active, the others as inactive. The sample as a whole holds a higher share of hits than the screen did.

SMILES | ER stress death
Cc1ccnc(NC(=O)C(c2ccccc2)c2ccccc2)c1 | 86*
CCOC(=O)c1sc(NC(=O)c2c(-c3ccccc3)noc2C)c(C(=O)OCC)c1C | 1
COc1cccc(CNc2ccc3c(c2)ncn3-c2ccccc2)c1OC | 89*
CC(=O)C(=Nc1ccc(C)cc1C)NNc1ccc(Cl)c(C(N)=O)c1 | 2
CC1(C)CC(=O)C2=C(C1)Nc1ccccc1NC2c1ccc(-c2ccccc2)cc1 (stereo not given) | 121*
COCCCNC(=O)COc1ccc(Br)c(C)c1 | -4
O=C(Nc1cccnc1)c1ccc(CN(c2ccccc2)S(=O)(=O)c2ccccc2)cc1 | -2
CCC(=O)N1c2ccccc2NC2=C(C(=O)CC(C)(C)C2)C1c1ccc(C#N)cc1 (stereo not given) | -3
O=C1CC(c2ccccc2)CC2=C1C(c1cccc(Cl)c1Cl)Nc1ccccc1N2 (stereo not given) | -1
COc1ccc(C2CC(C(F)(F)F)n3ncc(C(=O)N(C)Cc4ccccc4)c3N2)cc1OC (stereo not given) | 82*
O=C(N/N=C\c1cc(Br)cc(I)c1O)c1ccc(Br)cc1 | 7
Cc1cc(Cl)cc(C)c1OCCCCCCn1ccnc1 | 55*
O=C(Nc1cccc(NC(=O)c2cc3ccccc3oc2=O)c1)c1ccccc1Cl | 6
COc1cccc(CN2CCN(C(=O)c3ccc(-c4ccccc4)cc3)CC2)c1OC | 113*
COc1cc(OC)c(OC)cc1CN1CCN(C(=O)c2ccc(-c3ccccc3)cc2)CC1 | 6
Clc1ccc(SCCc2ccncc2)cc1Cl | -1
COc1ccc(C2CC(=O)C3=C(C2)Nc2ccccc2NC3c2ccc(OC)c(Br)c2)cc1 (stereo not given) | 96*
NC1=NC(=O)/C(=C/c2ccc(-c3cc([N+](=O)[O-])ccc3Cl)o2)S1 | 9
Cc1ccc(C(=O)O)cc1NC(=O)CCC(=O)O | 8
CC(C)CC(=O)N1CCN(Cc2ccc3ccccc3c2)CC1 | -3
CCOc1cccc(C2C(C(=O)OC)=C(C)NC3=C2C(=O)CC(C)(C)C3)c1 (stereo not given) | 6
CCCCOC(=O)c1ccc(NC(=O)COc2ccc3c(c2)oc(=O)c2ccccc23)cc1 | 19
COc1ccc(-c2cn3ccc4ccccc4c3n2)cc1OC | 11
COc1ccc(CN2CCN(C(=O)c3ccccc3)CC2)c(OC)c1OC | 1
NC(=O)C1CCN(C2CC(=O)N(c3ccc(Cl)cc3)C2=O)CC1 (stereo not given) | 6
SMILES | ER stress death
CN(C)c1ccc(-c2nc3cc(NC(=O)c4cccc(Br)c4)ccc3o2)cc1 | 3
CC(C)CCNC1=CC(=O)CC(c2ccccc2)C1 (stereo not given) | -1
COc1ccc(N2C(=O)c3ccccc3NC2c2ccc(OC)c(CN3C(=O)c4ccccc4C3=O)c2)cc1 (stereo not given) | 10
CC(=O)c1c(C)oc2c(Br)cc(NS(=O)(=O)c3ccccc3)cc12 | 7
CC(C)(C)C1CCc2c(sc(NC(=O)c3ccncc3)c2C(N)=O)C1 (stereo not given) | 6
CC1(C)CC(=O)C2=C(C1)Nc1ccccc1N(C(=O)c1ccccc1)C2c1ccc(C#N)cc1 (stereo not given) | 16
COc1ccc(S(=O)(=O)Nc2ccc(F)c([N+](=O)[O-])c2)cc1 | -3
CCC(=O)N1c2ccccc2NC2=C(C(=O)CC(c3ccccc3)C2)C1c1cccnc1 (stereo not given) | 3
CN(C)c1ccc(/C=C/C(=O)c2ccc(Br)cc2)o1 | 56*
COc1ccc(C(=O)N2CCN(Cc3cccc(C)c3)CC2)cc1 | 9
COc1ccc(C2CC(=O)C3=C(C2)Nc2ccccc2NC3c2ccc(-c3ccccc3)cc2)cc1OC (stereo not given) | 6
COc1ccc(CN2CCN(C(=O)c3ccc(-c4ccccc4)cc3)CC2)c(OC)c1 | 129*
COc1ccc(C(=O)N2CCN(Cc3cc(OC)c(O)c(OC)c3)CC2)cc1 | -4
COc1ccc(OCC(=O)Nc2ccc(S(=O)(=O)C(F)F)cc2)cc1 | 10
COc1cccc(N2C(=O)CC(N3CCN(C(c4ccccc4)c4ccccc4)CC3)C2=O)c1 (stereo not given) | 19
O=C1CC(c2ccccc2)CC2=C1C(c1cccnc1)N(C(=O)c1ccccc1)c1ccccc1N2 (stereo not given) | 79*
COc1ccccc1NS(=O)(=O)c1ccc(Br)cc1 | 3
COc1cc(/C=C2/SC(=S)N(CC(=O)O)C2=O)ccc1OCc1ccccc1F | 2
CCCC(=O)NC(c1ccc(Cl)cc1)c1ccc2cccnc2c1O (stereo not given) | 11
COc1ccc(C(=O)N2CCN(Cc3cccc(Cl)c3)CC2)cc1 | 5
CN1CCN(CCOCCOc2cccc3ccccc23)CC1 | -2
O=C1CC(c2ccccc2)CC2=C1C(c1ccc(F)c(Br)c1)Nc1ccccc1N2 (stereo not given) | 6
COc1cccc(CN2CCN(C(=O)c3cccc(F)c3)CC2)c1OC | 7
COCCNC(=O)c1nn2c(C(F)(F)F)cc(-c3cccs3)nc2c1Cl | 14
COc1ccc(CN2CCN(C(=O)c3ccc([N+](=O)[O-])cc3)CC2)cc1OCc1ccccc1 | 72*
SMILES | ER stress death
O=C(c1ccc([N+](=O)[O-])cc1)N1CCN(Cc2ccccn2)CC1 | 7
CC1CCN(C(=O)CN(c2cccc([N+](=O)[O-])c2)S(=O)(=O)c2ccccc2)CC1 | 2
COc1ccc(C2CC(=O)C3=C(C2)Nc2ccccc2NC3c2ccc(F)c(Br)c2)cc1 (stereo not given) | 15
Brc1ccc(/C=N/n2c(-c3ccccc3)nnc2-c2ccccc2)cc1 | 9
CCOc1ccc(C2Nc3ccccc3NC3=C2C(=O)CC(c2ccccc2)C3)cc1 (stereo not given) | 100*
COc1ccc(C2CC(=O)C3=C(C2)Nc2ccccc2NC3c2cc(OC)ccc2OC)cc1 (stereo not given) | 1
Cc1ccc(C2CC(C(F)(F)F)n3ncc(C(=O)N(Cc4ccccc4)Cc4ccccc4)c3N2)cc1 (stereo not given) | 4
O=C(/C=C/Nc1ccccc1NS(=O)(=O)Cc1ccccc1)c1ccc2c(c1)OCO2 | 1
COc1ccc(C2Nc3ccc(C(=O)c4ccccc4)cc3NC3=C2C(=O)CCC3)c(OC)c1 (stereo not given) | 3
Cc1c(NC(=O)COc2ccccc2[N+](=O)[O-])cccc1-c1nc2ncccc2o1 | -3
CSc1ccc(C2Nc3ccccc3NC3=C2C(=O)CC(c2ccccc2)C3)cc1 (stereo not given) | 91*
COc1ccc(CN2CCN(C(=O)c3cccc(F)c3)CC2)cc1OCc1ccccc1 | 23
O=C(Nc1nccs1)c1cccc(N2C(=O)c3ccc([N+](=O)[O-])cc3C2=O)c1 | -4
Cc1ccc2oc(-c3cccc(NC(=S)NC(=O)c4ccco4)c3C)nc2c1 | 10
CCCOc1ccc(/C=C2\SC(=O)N(Cc3ccccc3)C2=O)cc1OC | 6
CCOc1ccc(C2/C(=C(\O)c3ccccc3)C(=O)C(=O)N2CCN(C)C)cc1 (stereo not given) | 7
COC(=O)C12CC3(C)CC(C)(CC(C)(C3)C1)C2 | 3
CCC12CN3CC(CC)(CN(C1)C3c1ccc([N+](=O)[O-])cc1)C2=O (stereo not given) | 4
N#Cc1c(N)[nH]c(=S)c(C#N)c1-c1cccc(O)c1 | 11
C=CCOc1ccc(C=C2C(=O)NC(=S)NC2=O)cc1OC | 14
CC1(C)CC(=O)c2sc(NC(=O)CSc3nc4ccccc4[nH]3)nc2C1 | 0
COc1cc(C=C2C(=O)c3ccccc3C2=O)cc(I)c1OCc1ccc(Cl)cc1 | 2
COc1ccc(Br)cc1CN1CCN(C(=O)c2ccc(-c3ccccc3)cc2)CC1 | 98*
COc1cc(NC(=O)c2ccc3c(c2)C(=O)N(C2CCCCC2)C3=O)c(C(=O)O)cc1OC | 12
Cc1ccc(N2C(=O)CC(NCCc3ccccn3)C2=O)cc1 (stereo not given) | 2
CCOc1ccccc1C1Nc2ccccc2NC2=C1C(=O)CC(c1ccc(OC)cc1)C2 (stereo not given) | 19
O=C(NCCNc1ccc(Cl)cc1[N+](=O)[O-])c1cccc2ccccc12 | 0
O=C1CC(N2CCN(C(c3ccccc3)c3ccccc3)CC2)C(=O)N1c1ccc(F)cc1 (stereo not given) | 12

Screening results: PubChem, Sanford-Burnham Center for Chemical Genomics
